DENV2 CPE rescue: DENV2-induced cell death inhibition; CPE inhibition, % at 9.99 µM; 1.7% of 350,000 active; DENV2-infected cells, cytopathic effect rescue, plate reader; in the data active means CPE inhibition above about 20%, passing the limit was not always enough; inconclusive means no clear call, values can overlap the other calls; tested in BHK-21 cells;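 further: 0% = median of neutral control wells and 100% = median of positive control wells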
ERAP1 HTS inh: ERAP1 (human) enzyme inhibition | inhibition, % at 10.7 µM | Q9NZ08 | recombinant ERAP1, Leu-AMC fluorescence, 60 min | AID 652197 | 0.15% of 340,000 active;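 active means mean replicate inhibition of at least 30%, or all replicates individually reaching that 30% level; inactive means mean below 30% and not every replicate reaching it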;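 further: 0% = neutral control wells and 100% = L-leucinethiol positive control wells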
Target sequence (Q9NZ08 whole entry, looked up): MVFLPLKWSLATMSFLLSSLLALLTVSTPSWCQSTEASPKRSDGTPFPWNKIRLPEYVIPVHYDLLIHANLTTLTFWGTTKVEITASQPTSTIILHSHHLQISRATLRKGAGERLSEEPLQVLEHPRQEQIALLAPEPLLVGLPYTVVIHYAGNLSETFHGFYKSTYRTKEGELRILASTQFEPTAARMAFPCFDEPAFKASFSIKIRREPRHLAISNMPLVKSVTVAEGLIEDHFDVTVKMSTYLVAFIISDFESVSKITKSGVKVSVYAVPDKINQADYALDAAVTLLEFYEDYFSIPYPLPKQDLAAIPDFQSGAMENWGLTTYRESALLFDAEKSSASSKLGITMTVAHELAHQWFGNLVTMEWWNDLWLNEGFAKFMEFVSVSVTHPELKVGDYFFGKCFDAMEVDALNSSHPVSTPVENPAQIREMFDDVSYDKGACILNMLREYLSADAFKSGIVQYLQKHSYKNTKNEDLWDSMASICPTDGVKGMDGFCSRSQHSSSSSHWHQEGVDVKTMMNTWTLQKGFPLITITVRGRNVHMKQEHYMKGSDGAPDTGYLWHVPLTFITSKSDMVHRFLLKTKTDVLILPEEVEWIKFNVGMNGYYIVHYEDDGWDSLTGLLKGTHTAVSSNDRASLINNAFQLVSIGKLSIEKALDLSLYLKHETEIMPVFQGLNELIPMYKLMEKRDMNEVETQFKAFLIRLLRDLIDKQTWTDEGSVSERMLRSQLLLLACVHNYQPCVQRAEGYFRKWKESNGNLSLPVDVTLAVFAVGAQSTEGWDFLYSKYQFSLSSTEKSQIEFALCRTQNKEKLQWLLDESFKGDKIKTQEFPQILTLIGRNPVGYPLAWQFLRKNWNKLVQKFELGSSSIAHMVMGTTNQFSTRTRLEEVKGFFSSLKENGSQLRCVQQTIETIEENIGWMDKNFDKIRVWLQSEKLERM
RAD52 anneal inh: blocks human RAD52 DNA annealing; recombinant RAD52 DNA annealing, FRET fluorescence; inhibition, % at 18.7 µM; 0.46% of 360,000 active; AID 651710;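 active means every replicate showing at least 50% inhibition; inconclusive means mean inhibition at least 50% but not in every replicate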
AF4-AF9 inh: blocks AF4 peptide binding to human AF9 | inhibition, % at 10 µM | AlphaScreen, biotin-AF4 peptide binding to FLAG-AF9 | 0.47% of 350,000 active | AID 651704 | P42568;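 active means every replicate reaching a set inhibition limit, whatever the replicate mean, cut at about 25% in these data; inconclusive means mean inhibition reaches that limit but some replicates miss it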;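 further: 0% = plate neutral control median and 100% = total signal loss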
FGF22 binding: binders of recombinant human FGF22 by thermal shift. AID 651658. Q9HCT0. 1.5% of 340,000 active. SYPRO orange fluorescence; percent of sucrose octasulfate shift, DMSO zero. activity (Tm shift, normalised), % at 9.99 µM;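 active means mean Tm shift, scaled 0 neutral to 100 positive control, at about 1.3% or above, every replicate too, limit read from the data; inconclusive means no clear call, values can overlap the other calls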
Numbers without * were called inactive; ? = inconclusive; · = not tested or not shown; ! = a repeat was not active. Only some compounds are listed: those with a hit (about 4% of all), similar ones and a draw of the others.

SMILES	DENV2 CPE rescue	ERAP1 HTS inh	RAD52 anneal inh	AF4-AF9 inh	FGF22 binding
CCc1nnc(NC(=O)CSc2nnc(-c3ccco3)o2)s1	4.4	2.4	-37.4	-6.1	0.0
CN(CCC1CCCCO1)C(=O)CCc1nnc(CCc2ccccc2)o1 (stereo not given)	61.3*	2.3	4.1	-1.1	0.1
C[C@@H]1CCCCO[C@H](CN(C)S(=O)(=O)c2ccc(Cl)cc2)[C@@H](C)CN([C@H](C)CO)C(=O)c2cc(NC(=O)Nc3ccc(F)cc3)ccc2O1	8.4	-0.3	9.3	-4.1	-0.1
C[C@H](CO)N1C[C@H](C)[C@@H](CN(C)C(=O)CN(C)C)Oc2cc(C#Cc3ccc(F)cc3)ccc2S1(=O)=O	-4.4	-1.3	52.0*	12.3	-0.6
CNC(=O)C[C@H]1CC[C@@H]2[C@@H](COc3ccc(NC(=O)C4CCCCC4)cc3C(=O)N2C)O1	·	·	·	-3.7	·
S=P(N1CC1)(N1CC1)N1CC1	41.9*	52.8*	-5.8	-1.8	-0.1
O=C(C1CC1)N1CC(=O)N2[C@H](C1)[C@@H](c1ccc(-c3ccccc3F)cc1)[C@@H]2CO	-8.4	1.7	3.3	-0.8	·
Cc1c(C)n(CC(O)CNc2ccccc2)c2ccccc12 (stereo not given)	·	0.6	-11.8	25.7*	-0.2
CCOC(=O)c1c(NC(=O)c2ccc(S(=O)(=O)N3CCOCC3)cc2)sc2c1CC(C)(C)NC2(C)C	-6.0	10.7	-12.8	-3.2	-0.2
COc1cc(CN2CC3(CN(C(=O)NC(C)C)C3)c3c(n(C)c4cc(OC)ccc34)[C@@H]2CO)cc(OC)c1	2.8	-3.7	-20.7	0.8	0.1
COc1ccccc1NC(=O)COC(=O)c1ccc(S(=O)(=O)N2CCCCCC2)cc1	?	0.5	-11.0	-1.8	43.2*
O=C(CCS(=O)(=O)c1ccccc1)Nc1ccc(S(=O)(=O)Nc2nccs2)cc1	-1.6	2.2	-15.8	-0.2	42.9*
O=C(CC1CC1)N[C@H]1C[C@@H]2O[C@@H](CO)CC[C@@H]2O[C@@H]1CCc1ccc(C#Cc2ccccc2)cc1	21.3*	-0.3	3.8	-2.6	-0.5
CC(C)(C)c1csc(N/N=C/c2cccnc2)n1	2.8	3.0	1.8	20.3	43.8*
CCN(CC)S(=O)(=O)c1ccc2[nH]c(=O)cc(C(=O)NCC(c3ccco3)N3CCCC3)c2c1 (stereo not given)	26.7*	-2.2	-22.7	1.3	-0.3
CC(=O)N(c1cc(C)ccc1C)c1ccccc1[N+](=O)[O-]	8.6	-1.1	-14.8	1.1	43.0*
CCC1=C(OC(=O)N(CC)CC)N2C(=O)OC(=NCC(=O)OC)[C@]2(C)[C@H]2C1=CC[C@H]1C(=O)N(C)C(=O)[C@H]12	·	-1.2	-12.1	-2.0	-0.1
O=c1ccc2[n+]([O-])c3ccc(O)cc3oc-2c1	-6.7	·	-293.1	42.7*	·
COCC(=O)N1C[C@@H](C)[C@@H](OC)CN(C)C(=O)c2ccc(NC(=O)c3ccccc3)cc2OC[C@H]1C	-12.3	1.8	18.3	-8.7	0.0
CCOC(=O)C1=C(O)C(=O)N(Cc2cccnc2)C1c1ccc(C)cc1 (stereo not given)	9.5	-4.3	-6.8	-2.5	43.5*
COC(=O)C[C@@H]1CC[C@@H]2[C@H](COc3ccc(NC(=O)Nc4ccc(C#N)cc4)cc3C(=O)N2C)O1	-0.9	1.1	-10.8	-6.6	0.4
CCc1nnc(NC(=O)CSc2n[nH]c(-c3ccccc3O)n2)s1	·	-1.4	-15.9	-3.3	1.8*
Cc1ccc(S(=O)(=O)N(C)C[C@@H]2OCCCC[C@H](C)Oc3ccc(NS(C)(=O)=O)cc3C(=O)N([C@H](C)CO)C[C@@H]2C)cc1	56.9*	3.6	-4.7	1.4	-0.3
Nc1ccccc1C(O)(Cc1ccccc1)c1ccccc1 (stereo not given)	36.4*	2.3	-40.5	4.6	-0.1
CCc1c(C(=O)Nc2cc(C(=O)OC)ccc2C)csc1C	87.7*	-3.7	-12.2	-0.6	0.1
SMILES	DENV2 CPE rescue	ERAP1 HTS inh	RAD52 anneal inh	AF4-AF9 inh	FGF22 binding
CCCC#Cc1cnc2c(c1)C(=O)N([C@H](C)CO)C[C@H](C)[C@H](CN(C)C(=O)Nc1ccccc1F)O2	-2.3	0.8	4.0	-0.5	-0.2
O=C(c1ccccc1)c1ccccc1	-10.9	-1.4	0.1	-3.3	-0.3
COc1ccc2c3c([nH]c2c1)[C@@H](CO)N(Cc1ccccc1OC)CC31CN(S(=O)(=O)c2ccccc2)C1	18.5	2.4	-13.9	-0.7	-0.2
COc1cc(/C=N/O)ccc1OCc1ccc(Cl)cc1	0.6	0.7	4.5	-1.4	0.1
Cc1ccc(Cc2c(-c3cccc(Br)c3)nc3c4ccccc4ccn23)cc1	38.9*	0.6	-106.6	0.3	0.0
CCNC(=O)[C@@H]1[C@@H](CO)[C@@H]2Cn3c(cccc3=O)[C@@H]2N1CC1CCCCC1	·	·	·	-5.2	·
COCC(=O)N1CC2(CN(C(C)=O)C2)c2c([nH]c3cc(OC)ccc23)[C@@H]1CO	20.1*	·	·	-1.7	-0.2
C[C@H](CO)N1C[C@H](C)[C@H](CN(C)C(=O)c2ccncc2)Oc2ncc(C3=CCCC3)cc2C1=O	6.9	-0.9	9.2	-3.0	-0.1
C[C@H]1CCCCO[C@H](CN(C)CC2CCCCC2)[C@@H](C)CN([C@@H](C)CO)C(=O)c2cc(NC(=O)CCC(F)(F)F)ccc2O1	0.4	·	·	·	-0.2
CCC(C)C(NC(=O)OC(C)(C)C)C(=O)NC(C)C(N)=O (stereo not given)	-1.1	0.5	-6.6	1.6	42.9*
C[C@@H]1CN([C@@H](C)CO)C(=O)c2cc(N(C)C)ccc2O[C@H]1CN(C)Cc1ccc(-c2ccccc2)cc1	2.7	-3.0	7.0	34.3*	-0.1
O=C(Nc1ccc2c(c1)[C@@H]1C[C@@H](CC(=O)N3CCc4ccccc4C3)O[C@H](CO)[C@@H]1O2)NC1CCCC1	1.9	-1.3	-10.0	0.5	-0.1
O=C(NC1CCCC1)[C@@H]1[C@@H](CO)[C@@H]2Cn3c(ccc(-c4cccnc4)c3=O)[C@H]1N2CC1CC1	·	·	·	-1.4	0.0
COC(=O)N1CCCCC1c1cc(C(=O)Nc2ccc(OC)cc2C)no1 (stereo not given)	50.6*	-3.2	2.3	-1.5	0.2
CSc1nc2c(c(=O)[nH]1)C(c1ccc(F)cc1)CC(=O)N2 (stereo not given)	·	-6.4	-9.9	-1.0	43.4*
C[C@H](CO)N1C[C@H](C)[C@@H](CN(C)Cc2cccc(C(=O)O)c2)Oc2cc(C#CCC3CCCC3)ccc2S1(=O)=O	3.3	·	-20.8	7.1	0.2

Screening results (PubChem)
